Giardia FBPA inh – blocks Giardia fructose-bisphosphate aldolase activity; Potency, µM (top dose mostly 59.6 µM), inactives show top-dose activity, negative = inhibition, actives largely listed as inhibitors; 290,000 tested, 0.71% active; A8B2U2; purified Giardia FBPA; further: potency means the concentration at half of the fitted maximal effect; nearly all actives have a fitted effect of over 55% in size
Target sequence (A8B2U2 whole entry, looked up): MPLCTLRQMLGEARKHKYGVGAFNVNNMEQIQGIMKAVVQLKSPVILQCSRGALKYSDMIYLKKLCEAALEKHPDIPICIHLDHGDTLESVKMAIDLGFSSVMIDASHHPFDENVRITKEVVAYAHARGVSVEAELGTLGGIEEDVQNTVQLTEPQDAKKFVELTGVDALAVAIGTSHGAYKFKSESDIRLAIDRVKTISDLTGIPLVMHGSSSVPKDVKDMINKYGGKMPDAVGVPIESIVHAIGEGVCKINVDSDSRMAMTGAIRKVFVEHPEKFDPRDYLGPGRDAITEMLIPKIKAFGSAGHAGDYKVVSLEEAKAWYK
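40 nM FBPA preincubated 10 min at RT with compound (up to 57.5 uM final), then substrate plus GAPDH/TPI/NAD/arsenate coupling and diaphorase/resazurin added. Fluorescence read after 20 min at RT, 525/598 nm.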
Pf growth 48h – P. falciparum growth inhibition at 48 hours (one generation); AID 504832; Potency, µM (series often up to 28.7 µM), for the others: top-dose activity change, negative = inhibition, hits mostly inhibitors; 310,000 tested, 5.9% active; P. falciparum luciferase growth in erythrocytes, 48 h; further: potency means the concentration at half of the fitted maximal effect
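Luciferase-expressing P. falciparum in infected erythrocytes (2% hematocrit, 0.1% parasitemia final) in RPMI 1640/0.5% Albumax were exposed to compound for 48 hours at 37 C, 5% CO2; growth read as luminescence.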
Pf growth 96h – P. falciparum growth inhibition at 96 hours; 320,000 tested, 6.9% active; AID 504834; P. falciparum luciferase reporter growth, 96 h; Potency, µM (doses to about 28.7 µM), inactives show at the highest dose activity change, negative = inhibition, hits mostly inhibitors; further: potency means the concentration at half of the fitted maximal effect
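Parasite growth measured via integrated firefly luciferase reporter in P. falciparum. Infected erythrocytes at 2% hematocrit, 0.05% parasitemia final were treated 96 hours at 37 C under 5% CO2, and luminescence was read.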
HCMV antiviral – blocks human cytomegalovirus replication | HFF cells, HCMV-luciferase reporter, 72 h; active compounds read low | activity change, negative = inhibition, % at 57.5 µM | 410,000 tested, 4.5% active; in the data active means activity change below about -60%; inconclusive means no clear call, values can overlap the other calls; inactive means above about -39%
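Compounds were evaluated in HFFs infected with an HCMV luciferase reporter virus (MOI 1 PFU/cell). Luciferase in lysates collected 72 h post infection served as the replication measure.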
Sm TGR inh – blocks Schistosoma mansoni thioredoxin glutathione reductase; Q962Y6; purified TGR, DTNB reduction, TNB absorbance 405 nm; Potency, µM (top dose mostly 114 µM), for the others: at the highest dose activity change, negative = inhibition, most hits filed as inhibitors; 360,000 tested, 3% active; AID 485364; further: potency means the concentration at half of the fitted maximal effect; nearly all actives have a fitted effect of over 60% in size
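First, TGR (20 nM dispensed) and NADPH were mixed with compound. Second, a 15 min room-temperature incubation followed. Third, further NADPH and then DTNB were added to start the reaction. Finally, TNB absorbance was monitored kinetically.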
Starred values were filed as active, the others as inactive; ? = inconclusive; . = no result shown; ! = not confirmed by another sample; [ ] = dose if it differs, or a comment. A selection: hits, their analogues and other compounds. The true share with any hit is near 14%. Unless noted, the call rests on the fitted dose curve; in most records, active means well fitted curve in the direction sought with a large enough effect; inconclusive means small, poorly fitted or top-dose-only effect, or another doubt; inactive means no such curve, though single readings can be large; an effect the other way counts as inactive or inconclusive. On the % scale 0 is the no-effect control and ±100 the full control effect.

SMILES	Giardia FBPA inh	Pf growth 48h	Pf growth 96h	HCMV antiviral	Sm TGR inh
CC(C)c1ccc([C@@H]2O[C@H](CCc3ccccc3)CC3=C2C(=O)OC(C)(C)O3)cc1	.	.	.	2.9	.
CN1C2CCC1CC(OC(c1ccccc1)c1ccc(Cl)cc1)C2 (centres undefined)	-4.2%	4.78µM*	8.5%	?	.
CCOc1ccccc1N(C)C(=O)c1c2c(nc3ccccc13)C(=O)N(C1CCCCC1)C2	.	.	.	-4.9	-8.1%
Cc1nc(N/N=C/c2ccc(O)cc2O)cc(N2CCOCC2)n1	-2.1%	?	?	?	5.4%
CCOC(=O)N1CCN(S(=O)(=O)c2ccc(C(=O)N(CCCN(C)C)c3nc4c(C)c(C)ccc4s3)cc2)CC1	.	?	?	-29.8	-20.5%
O=[N+]([O-])c1ccc(NNC(=S)Nc2ccc(F)cc2)cc1	?	?	?	-98.5*	-24.9%
Cc1ccc(S(=O)(=O)N(CC(=O)N/N=C\c2cccs2)c2cccc3cccnc23)cc1	10.0%	-9.3%	9.1%	-62.6*	-5.8%
Cc1onc(-c2c(F)cccc2Cl)c1C(=O)Nc1nnc(C(F)(F)F)s1	.	33.1%	10.4µM*	-98.0*	2.1%
CCOC(=O)c1cnc(-n2nc(C)cc2C)nc1NC1CCCC1	-2.7%	1.47µM*	?	-107.7*	14.5%
O=C(NC(=S)Nc1cc(Cl)ccc1N1CCOCC1)c1ccccc1[N+](=O)[O-]	-19.8%	?	-21.9%	28.8	-9.3%
Cc1ccc(NC(=O)c2c(-c3c(F)cccc3Cl)noc2C)cc1F	-5.7%	9.28µM*	?	25.4	-0.4%
NC(=O)CCN1CC(c2cc(Cl)c(N)c(Cl)c2)=CC1=O	.	.	.	-20.4	.
C#CCOCCOCCOCCNc1nc(N2CCN(C(=O)[C@H]([C@@H](C)CC)n3cc(CCCN=C(N)N)nn3)CC2)nc(N2CCN(C(=O)[C@H]([C@@H](C)CC)n3cc(CCC(=O)O)nn3)CC2)n1	.	.	.	7.6	.
Cc1ccc(C(=O)N2CCc3cc(CNC(=O)c4ccnn4C)ccc32)cc1	.	.	.	-70.2*	0.3%
CCOC(=O)c1c(NC(=O)/C=C/c2ccccc2)sc2c1CCCC2	.	.	.	4.3	0.4%
CCOC(=O)c1ccc(NC(=O)CSc2nc3ccccc3c(=O)n2CCC(=O)NC2CCCCC2)cc1	.	.	.	2.9	8.5%
CCOC(=O)/C=C/C(=O)Nc1ccc(S(=O)(=O)N(C)c2ccccc2)cc1	-6.6%	?	-10.6%	-24.5	39.8µM*
COc1ccc(NC(=O)Nc2c[nH]c(=O)[nH]c2=O)cc1	1.7%	.	2.62µM*	18.9	-15.5%
CCOC(=O)C1CCN(Cc2c(O)ccc3ccccc23)CC1	1.1%	?	9.28µM*	37.7	3.55µM*
CCc1nccn1-c1cc(C(C)(C)C)nc2c(-c3ccc(Cl)cc3)cnn12	2.8%	50.3%	13.1µM*	-13.9	-7.3%
COc1cc(-c2cc3nc(NCc4ccco4)ccn3n2)cc(OC)c1OC	.	.	.	167.4	.
NC(=O)C1CCN(C(=O)Nc2csc3ccccc23)CC1	-13.8%	-0.9%	8.0%	108.7	-14.6%
O=C(CC1C(=O)NCCN1Cc1ccc(F)c(F)c1)NCCn1cccn1 (centres undefined)	-23.6%	0.0%	?	-8.4	44.7µM*
COc1ccccc1NCc1cc(=O)oc2c(C)c(O)ccc12	-4.5%	1.65µM*	1.85µM*	-26.9	0.4%
O=C(NNC(=O)c1ccc(F)c(S(=O)(=O)N2CCOCC2)c1)c1ccc([N+](=O)[O-])cc1	.	-15.9%	11.7%	21.1	3.3%
SMILES	Giardia FBPA inh	Pf growth 48h	Pf growth 96h	HCMV antiviral	Sm TGR inh
CC(C)Oc1ccc(S(=O)(=O)N2CCOCC2)cc1NC(=O)CC1CCCC1	.	9.28µM*	8.28µM*	0.0	2.1%
CCN1/C(=C/C=C/C=C/C=C/c2sc3ccccc3[n+]2CC)Sc2ccccc21	?	?	15.1%	-95.6*	39.8µM*
Cc1ccc(C(=O)N2CCN(S(=O)(=O)N3CCCCC3)CC2)cc1	.	14.4%	10.4µM*	64.0	0.0%
NCC1O[C@@H](OC2C(N)CC(N)C(O)C2O[C@@H]2OC(CO)C(O)C2O)C(N)C(O)C1O (some centres undefined)	2.5%	.	.	.	.
CCOC(=O)c1ccc(NC(=O)NCc2ccccn2)cc1	.	-10.8%	-7.5%	7.7	3.0%
Cc1ccc(CNC(=O)c2nnc(CS(=O)(=O)c3ccccc3)o2)cc1	10.1%	?	?	25.5	7.1%
Cc1noc(C)c1C(=O)Nc1nc(-c2ccc([N+](=O)[O-])cc2)cs1	.	-28.8%	8.9%	-61.7*	1.3%
C/C=C/C(=O)Nc1cccc(C2=NOC3(C2)C[C@H](C(N)=O)N(C(=O)c2ccccc2C(=O)c2ccccc2)C3)c1 (some centres undefined)	2.8%	9.28µM*	11.7µM*	.	-13.5%
COC(=O)c1ccc(CSc2nc3c(c(=O)[nH]2)CCC3)cc1	.	.	.	-6.3	-4.1%
Cc1cc2nc(C)n(CCCNC(=O)Nc3cccc4ccccc34)c2cc1C	5.5%	.	-5.8%	-79.6*	0.0%
COc1ccc(N2C(=O)N3[C@H](c4ccc(Cl)cc4)[C@@H]4C(=O)N(C5CCCCC5)C(=O)[C@@H]4[C@]3(C)C2=O)cc1	-2.9%	?	2.33µM*	4.1	-12.9%
Clc1ccc(C2Nc3ccccc3-n3cccc32)cc1 (centres undefined)	1.9%	-6.3%	-30.3%	25.7	-23.2%
c1ccc(CN2CCN(Cc3ccc4ccccc4c3)CC2)cc1	?	?	0.928µM*	40.9	19.7%
O=C(NC1CCCCC1)c1ccc(CS(=O)Cc2ccccc2Cl)o1 (centres undefined)	.	-24.0%	-19.9%	-3.5	44.7µM*
Cc1cccc(NC(=S)N2CCC(N(C)CC3CCCO3)CC2)c1 (centres undefined)	0.6%	20.2%	?	0.6	?
N#CC(C#N)=C1C=CC=CN1/C(=C\c1ccco1)C(=O)c1ccccc1	-5.4%	?	?	-99.6*	2.82µM*
C=C1c2cccc(O)c2C(O)=C2C(=O)[C@@]3(O)C(O)=C(C(N)=O)C(=O)[C@@H](N(C)C)[C@@H]3[C@@H](O)[C@H]12	?	3.22µM*	1.28µM*	.	.
Cc1cc(C)c(OCC(=O)N2CC=C(c3ccccc3)CC2)c(C)c1	.	-6.2%	0.6%	-66.7*	1.3%
CN(Cc1nc(Cc2ccccc2F)no1)Cc1cccc2ncccc12	2.3%	?	-17.8%	-84.7*	9.7%
CC1CCCCN1CCNC(=O)C1CC(=O)N(c2ccc(F)c(Cl)c2)C1 (centres undefined)	3.7%	?	46.8%	-6.7	-4.1%
